Results as given in PubChem BioAssay.
The source made the active and inactive calls.

What was measured:
[1] = test system: Plasmodium falciparum Sir2 (PF13_0152, Sir2A); assay: Plasmodium falciparum Sir2A binding compounds – biochemical, small-molecule microarray, 635 nm fluorescence, primary screen (AID 1098); settings: fluorescence 635 nm, higher = more signal;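 also: score merges spot fluorescence intensity with its signal-to-noise ratio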
[2] = probe aDKK1 binding to arrayed compounds – biochemical, biotinylated probe, 635/667 nm fluorescence, primary screen (AID 1099); settings: small-molecule microarray, higher = more signal;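 also: score merges 667nm spot fluorescence with signal to noise across triplicate slides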
[3] = probe aCHRDL2 binding to arrayed compounds – biochemical, biotinylated probe, 635/667 nm fluorescence, primary screen (AID 1100); settings: small-molecule microarray, higher = more signal
[4] = change in splice reporter luminescence, either direction, cell-based, HEK293, spliceosome inhibition project, primary screen (AID 1101); settings: HEK293 splicing luciferase reporter, 24 h, higher = more signal, called active from +8 up or from −8 down;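 also: HEK293 cells carrying a splicing-competent luciferase reporter gene; test concentration not given here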
[5] = target: Fibroblast growth factor 10 (Homo sapiens) (UniProt O15520); assay: compounds binding fibroblast growth factor 10 – biochemical, small-molecule microarray, 635 nm fluorescence, primary screen (AID 1102); settings: FGF10 binding, fluorescence 635 nm, higher = more signal
Chain of Fibroblast growth factor 10 (Homo sapiens) (O15520 whole entry, looked up): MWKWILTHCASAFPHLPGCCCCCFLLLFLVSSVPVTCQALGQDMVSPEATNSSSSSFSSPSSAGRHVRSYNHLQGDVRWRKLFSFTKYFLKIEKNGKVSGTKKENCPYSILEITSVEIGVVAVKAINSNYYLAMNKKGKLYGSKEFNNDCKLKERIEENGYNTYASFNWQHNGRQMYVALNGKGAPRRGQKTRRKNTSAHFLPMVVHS

[6] = test system: glycogen synthase kinase-3 (GSK3A per assay name; protocol says GSK3B); assay: compounds binding glycogen synthase kinase-3 – biochemical, small-molecule microarray, 635 nm fluorescence, GSK3A, primary screen (AID 1103); settings: fluorescence 635 nm, higher = more signal; also: the record names both GSK3A and GSK3B
[7] = target: Epidermal growth factor receptor (Homo sapiens) (UniProt P00533); assay: compounds binding epidermal growth factor receptor – biochemical, small-molecule microarray, 635 nm fluorescence, primary screen (AID 1104); settings: EGFR binding, higher = more signal;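 also: score merges 667 nm emission intensity with spot signal to noise over triplicate slides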
Chain of Epidermal growth factor receptor (Homo sapiens) (P00533 whole entry, looked up): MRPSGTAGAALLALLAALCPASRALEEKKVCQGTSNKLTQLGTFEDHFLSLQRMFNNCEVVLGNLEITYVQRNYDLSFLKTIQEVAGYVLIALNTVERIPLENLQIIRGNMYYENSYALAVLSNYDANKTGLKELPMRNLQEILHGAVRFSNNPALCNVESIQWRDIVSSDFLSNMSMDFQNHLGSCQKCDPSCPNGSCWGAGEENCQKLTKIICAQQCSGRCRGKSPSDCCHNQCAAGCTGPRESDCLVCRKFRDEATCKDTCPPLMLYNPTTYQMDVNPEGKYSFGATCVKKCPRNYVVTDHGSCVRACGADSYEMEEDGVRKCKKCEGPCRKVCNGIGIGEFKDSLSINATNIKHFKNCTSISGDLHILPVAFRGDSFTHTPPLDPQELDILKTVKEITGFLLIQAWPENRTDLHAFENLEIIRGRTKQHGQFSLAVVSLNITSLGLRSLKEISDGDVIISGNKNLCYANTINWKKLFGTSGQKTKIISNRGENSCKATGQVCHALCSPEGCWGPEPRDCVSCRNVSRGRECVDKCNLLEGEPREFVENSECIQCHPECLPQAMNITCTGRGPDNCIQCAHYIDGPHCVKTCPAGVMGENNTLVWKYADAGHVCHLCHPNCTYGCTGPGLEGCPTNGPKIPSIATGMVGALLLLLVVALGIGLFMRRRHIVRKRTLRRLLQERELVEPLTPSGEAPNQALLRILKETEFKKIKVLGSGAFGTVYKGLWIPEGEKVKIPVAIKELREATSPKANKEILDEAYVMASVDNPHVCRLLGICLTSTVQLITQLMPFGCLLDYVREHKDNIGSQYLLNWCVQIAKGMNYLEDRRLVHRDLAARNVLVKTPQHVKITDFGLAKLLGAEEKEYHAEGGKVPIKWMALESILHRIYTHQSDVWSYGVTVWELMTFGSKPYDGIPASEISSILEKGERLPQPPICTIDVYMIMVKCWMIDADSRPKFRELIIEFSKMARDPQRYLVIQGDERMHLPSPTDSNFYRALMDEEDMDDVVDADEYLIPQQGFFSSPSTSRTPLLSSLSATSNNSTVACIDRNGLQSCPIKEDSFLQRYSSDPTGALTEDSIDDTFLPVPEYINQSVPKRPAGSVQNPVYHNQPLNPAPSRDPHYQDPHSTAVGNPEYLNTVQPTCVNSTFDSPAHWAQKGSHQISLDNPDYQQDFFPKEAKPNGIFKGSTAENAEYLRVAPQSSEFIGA

[8] = target: Follistatin-related protein 3 (Homo sapiens) (UniProt O95633); assay: compounds binding follistatin-related protein 3 – biochemical, small-molecule microarray, 635 nm fluorescence, primary screen (AID 1105); settings: FSTL3 binding, higher = more signal;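 also: score merges emission near 667 nm and signal to noise per printed spot across three slides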
Chain of Follistatin-related protein 3 (Homo sapiens) (O95633 whole entry, looked up): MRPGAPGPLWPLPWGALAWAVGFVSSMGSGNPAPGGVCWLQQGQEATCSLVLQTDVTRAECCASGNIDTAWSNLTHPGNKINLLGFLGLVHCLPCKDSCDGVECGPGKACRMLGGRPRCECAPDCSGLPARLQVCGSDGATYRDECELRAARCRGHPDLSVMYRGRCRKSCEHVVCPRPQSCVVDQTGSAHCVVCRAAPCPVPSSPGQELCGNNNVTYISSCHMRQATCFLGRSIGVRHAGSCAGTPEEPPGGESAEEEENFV

[9] = target: Dickkopf-related protein 1 (Homo sapiens) (UniProt O94907); assay: small molecules binding DKK1 protein – biochemical, small-molecule microarray, 635 nm fluorescence scan, primary screen (AID 1106); settings: higher = more signal;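 also: score merges emission near 667 nm with signal to noise over three replicate slides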
Chain of Dickkopf-related protein 1 (Homo sapiens) (O94907 whole entry, looked up): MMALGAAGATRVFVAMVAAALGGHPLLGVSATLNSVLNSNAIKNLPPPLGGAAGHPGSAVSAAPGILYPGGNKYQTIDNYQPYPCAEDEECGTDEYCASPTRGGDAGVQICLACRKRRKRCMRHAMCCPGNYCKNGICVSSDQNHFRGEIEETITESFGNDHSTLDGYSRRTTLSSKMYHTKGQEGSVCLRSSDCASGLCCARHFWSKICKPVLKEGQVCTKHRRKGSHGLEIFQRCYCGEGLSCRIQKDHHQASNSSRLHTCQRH

[10] = test system: Inhibin beta A chain (activin A); assay: small molecules binding activin A – biochemical, small-molecule microarray, 635 nm fluorescence scan, primary screen (AID 1107); settings: INHBA, higher = more signal;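 also: mouse activin A protein probed at 4.33 µg/mL on printed slides; score merges bound-protein fluorescence near 667 nm with spot signal-to-noise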
[11] = test system: Human papillomavirus type 1a protein E7 (residues 44-93); assay: small molecules binding HPV E7 44-93 – biochemical, small-molecule microarray, residues 44-93, 635 nm fluorescence, primary screen (AID 1108); settings: fluorescence 635 nm, higher = more signal;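 also: E7 fragment applied at 1 µg/mL in TBST for 1 h at 4 C; score combines spot fluorescence with its signal to noise ratio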
[12] = hepatitis C replication reporter changes, two-sided – Huh7 cells, luciferase reporter, HCV replication inhibitor project, primary screen (AID 1109); settings: Huh7 HCV replicon luciferase reporter, 48 h; higher = more signal;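 also: huh7 hepatoma cells harbouring a luciferase neomycin HCV replicon reporter; luciferase luminescence as measure of HCV replicon replication; test concentration not given here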
[13] = target: Left-right determination factor 2 (Homo sapiens) (UniProt O00292); assay: small molecules binding LEFTY2 protein – biochemical, small-molecule microarray, 635 nm fluorescence scan, primary screen (AID 1110); settings: higher = more signal
Chain of Left-right determination factor 2 (Homo sapiens) (O00292 whole entry, looked up): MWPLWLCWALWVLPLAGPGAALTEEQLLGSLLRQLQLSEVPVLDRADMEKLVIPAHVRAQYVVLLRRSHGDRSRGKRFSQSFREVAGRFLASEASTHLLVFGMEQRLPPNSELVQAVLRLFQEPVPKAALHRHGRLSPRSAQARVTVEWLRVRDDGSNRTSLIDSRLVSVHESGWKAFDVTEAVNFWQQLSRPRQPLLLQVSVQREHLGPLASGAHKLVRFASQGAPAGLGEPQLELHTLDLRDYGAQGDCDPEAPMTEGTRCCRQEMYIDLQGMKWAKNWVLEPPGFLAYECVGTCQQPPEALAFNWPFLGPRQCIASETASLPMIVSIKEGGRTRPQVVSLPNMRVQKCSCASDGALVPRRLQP

[14] = target: Calmodulin-1 (Homo sapiens) (UniProt P0DP23); assay: small molecules binding calmodulin-1 with EGTA – biochemical, small-molecule microarray, Cy5-labelled CALM1, profiling panel (AID 1111); settings: Cy5-CALM1 binding fluorescence, higher = more signal;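 also: labelled calmodulin applied in Tris saline Tween buffer holding calcium plus EGTA and DTT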
[15] = target: Calmodulin-1 (Homo sapiens) (UniProt P0DP23); assay: small molecules binding Ca-loaded calmodulin-1 – biochemical, small-molecule microarray, Cy5-labelled CALM1, plus calcium, artefact control for SMM control-protein annotation, profiling panel (AID 1112); settings: Cy5-CALM1 binding fluorescence, higher = more signal;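 also: score merges spot fluorescence with signal to noise from triplicate slides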
[16] = probe aWnt5a binding to arrayed compounds – biochemical, biotinylated probe, 635/667 nm fluorescence, primary screen (AID 1113); settings: small-molecule microarray, higher = more signal;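 also: score merges 667 nm fluorescence intensity with signal-to-noise per printed feature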
[17] = probe aShh binding to arrayed compounds – biochemical, biotinylated probe, 635/667 nm fluorescence, primary screen (AID 1114); settings: small-molecule microarray, higher = more signal;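 also: probe is biotin-labelled aShh protein from a stem cell growth factor screen; measures binding of labelled protein to compounds printed on the slide; score merges feature fluorescence at 667 nm with signal-to-noise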
[18] = probe aNog binding to arrayed compounds – biochemical, biotinylated probe, 635/667 nm fluorescence, primary screen (AID 1115); settings: small-molecule microarray, higher = more signal;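 also: probe is biotinylated aNog protein used at 0.15 µg/mL for 1 h at 4 C; z-score combines 667 nm fluorescence of each spot with its signal to noise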
[19] = target: Torsin-1A-interacting protein 1 (Homo sapiens) (UniProt Q5JTV8); assay: compound microarray binding of lysate hLAP1 – cell lysate, small-molecule microarray, COS7 lysate, 635/667 nm fluorescence, primary screen (AID 1116); settings: 635 nm fluorescence, higher = more signal
Chain of Torsin-1A-interacting protein 1 (Homo sapiens) (Q5JTV8 whole entry, looked up): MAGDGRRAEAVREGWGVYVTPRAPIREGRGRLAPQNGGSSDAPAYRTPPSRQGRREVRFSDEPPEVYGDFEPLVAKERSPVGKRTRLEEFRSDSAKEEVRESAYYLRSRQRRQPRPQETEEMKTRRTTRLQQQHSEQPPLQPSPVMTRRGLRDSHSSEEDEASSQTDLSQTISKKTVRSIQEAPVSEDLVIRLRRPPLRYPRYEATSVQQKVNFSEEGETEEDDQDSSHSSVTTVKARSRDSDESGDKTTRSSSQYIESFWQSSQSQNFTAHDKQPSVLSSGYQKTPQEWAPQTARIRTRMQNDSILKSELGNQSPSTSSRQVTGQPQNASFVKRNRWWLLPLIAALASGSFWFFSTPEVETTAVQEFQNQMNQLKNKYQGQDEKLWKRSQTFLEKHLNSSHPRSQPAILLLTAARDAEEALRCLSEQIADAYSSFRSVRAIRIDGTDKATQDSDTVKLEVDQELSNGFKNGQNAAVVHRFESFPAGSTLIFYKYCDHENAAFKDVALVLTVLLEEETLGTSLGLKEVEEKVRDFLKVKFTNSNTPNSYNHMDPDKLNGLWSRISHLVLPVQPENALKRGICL

[20] = target: Alpha-bungarotoxin (Bungarus multicinctus) (UniProt P60615); assay: compounds binding labelled alpha-BTX control protein – biochemical, small-molecule microarray, Alexa647 label, 635/667 nm fluorescence, artefact control for SMM control protein annotation, profiling panel (AID 1117); settings: alpha-BTX-A647 binding fluorescence, higher = more signal
Chain of Alpha-bungarotoxin (Bungarus multicinctus) (P60615 whole entry, looked up): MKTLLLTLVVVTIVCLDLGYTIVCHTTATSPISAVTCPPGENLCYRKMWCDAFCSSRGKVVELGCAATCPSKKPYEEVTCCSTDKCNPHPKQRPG

| SMILES | composite z-score [1] | composite z-score [2] | composite z-score [3] | z-score [4] | composite z-score [5] | composite z-score [6] | composite z-score [7] | composite z-score [8] | composite z-score [9] | composite z-score [10] | composite z-score [11] | z-score [12] | composite z-score [13] | composite z-score [14] | composite z-score [15] | composite z-score [16] | composite z-score [17] | composite z-score [18] | composite z-score [19] | composite z-score [20] |
| --- | --- | --- | --- | --- | --- | --- | --- | --- | --- | --- | --- | --- | --- | --- | --- | --- | --- | --- | --- | --- |
| O=C1O[C@@H](c2ccccc2)[C@@H](c2ccccc2)N2[C@@H](c3ccccc3OCCO)[C@]3(C(=O)Nc4ccc(C#CC5(O)CCCCCC5)cc43)[C@@H](C(=O)NC[C@H](O)c3ccccc3)[C@H]12 | 1.06 | 1.64 | 0.204 | -0.525 (inactive) | 1.3 | 0.868 | 0.265 | 1.08 | 0.283 | 1 | 1.41 | -3.23 | -0.24 | 0.819 | 0.923 | 0.0912 | 0.681 | 1.86 | 0.0197 | 0.728 |
| CCCC[C@H]1OB(O)C[C@H]2C1=C(COc1ccccc1)C[C@H]1C(=O)N(Cc3ccccc3)C(=O)[C@H]12 | 0.412 | -0.154 | -0.283 | -0.788 (inactive) | 0.509 | 0.103 | -0.248 | 0.581 | 0.193 | 0.78 | 1.38 | -1.72 | 0.377 | 0.324 | -0.774 | -0.176 | -0.0709 | -0.273 | -0.0868 | 1.04 |
| CCN(CC)c1ccc(N2CC=CC34O[C@@H]5/C=C\CCC(C)OC(=O)C5[C@H]3C(=O)N(CCCCCCO)[C@@H]4C2=O)cc1 (stereo not given in full) | 0.586 | -0.331 | 0.0224 | 0.449 (inactive) | -0.0455 | -0.624 | -0.782 | -0.622 | -0.471 | 1.04 | -0.27 | -0.693 | -0.694 | -0.423 | -0.304 | -0.13 | -0.223 | -0.16 | 0.891 | -1.04 |
| C=C(CCCC)/C(=C/C[C@@H](OC(=O)c1ccncc1)c1ccc(CO)o1)c1cc(C(=O)OC)ccc1OC | 1.5 | 0.0296 | -0.363 | 0.674 (inactive) | 0.833 | 1.31 | 0.669 | 1.03 | 0.744 | 0.775 | 0.277 | -1.73 | 1.02 | 1.19 | -0.759 | -0.0445 | -0.0011 | -0.216 | 0.774 | 1.59 |
| CC(C)(C)OC(=O)CC[C@@]1(C(=O)N2CCOCC2)N=C(c2ccc(OCCCO)cc2)O[C@@H]1c1ccccc1N=[N+]=[N-] | 1.3 | 0.981 | 1.04 | -1.07 (inactive) | 1.33 | 0.451 | 0.295 | 1.13 | 0.458 | 1.03 | 1.48 | 0.623 | 0.395 | 1.56 | 0.642 | 0.115 | 0.558 | 0.45 | 1.6 | 2.41 |
| O=C1O[C@@H](c2ccccc2)[C@@H](c2ccccc2)N2[C@@H](c3ccc(O)cc3)[C@]3(C(=O)Nc4ccccc43)[C@@H](C(=O)N3CCCCCCC3)[C@H]12 | 2.02 | 2.5 | 1.53 | -1.29 (inactive) | 1.03 | 1.32 | 1.27 | 1.58 | 1.56 | 1.98 | 1.47 | -1.93 | 0.695 | 2.86 | 1.61 | 1.37 | 2.07 | -0.531 | 4.6 | 3.12 |
| [N-]=[N+]=Nc1ccccc1C[C@]1(C(=O)N2CCCCC2)N=C(c2ccc(OCCCO)cc2)O[C@H]1c1ccccc1N=[N+]=[N-] | 1.42 | 0.0941 | 1.18 | -0.103 (inactive) | 1.4 | 0.743 | -0.0207 | 0.611 | -0.235 | 1.25 | 0.903 | -2.5 | -0.0089 | 1.46 | 0.605 | 0.2 | 0.294 | 1.87 | 1.21 | 0.703 |
| CCN(CC)c1ccc(N2CC=CC34O[C@@H]5/C=C\CCCOC(=O)C5[C@H]3C(=O)N(CCCO)[C@@H]4C2=O)cc1 (stereo not given in full) | 1.47 | -0.136 | 0.808 | 0.821 (inactive) | -1.04 | -0.422 | -1.48 | -0.88 | -1.75 | -0.222 | 0.941 | -0.597 | -2.09 | -0.629 | 0.479 | -0.197 | 0.14 | -0.0238 | 2.44 | -1.44 |
| COC(=O)[C@@]1(Cc2ccc(OC)cc2)[C@H]2c3cc(C(=O)N4CCCC4)n(CCc4ccccn4)c3C[C@H]2CN1C(=O)c1ccccc1 | 1.18 | 0.904 | 0.95 | -1.36 (inactive) | 0.289 | -0.282 | -0.664 | -0.396 | -0.949 | 0.845 | -0.091 | -0.216 | -0.694 | 1.34 | 0.61 | 0.164 | 1.23 | 1.22 | 0.432 | 0.329 |
| NC(=O)NCC#Cc1ccc2c(c1)[C@]1(C(=O)N2)[C@H](c2ccccc2OCCO)N2[C@H](c3ccccc3)[C@H](c3ccccc3)OC(=O)[C@H]2[C@@H]1C(=O)N1CCCCCCC1 | 1.68 | 2.88 | 1.73 | -0.308 (inactive) | 0.91 | 1.35 | 1.42 | 1.6 | 1.26 | 1.88 | 1.43 | -0.968 | 1.34 | 2.9 | 1.55 | 1.18 | 0.728 | 3.1 | 4.58 | 3.37 |
| CN1C(=O)C2C(C1=O)C1C=C(c3ccc(CO)cc3)C2C(C2CC2)N1Cc1sc2ccccc2c1Cl (stereo not given) | 0.924 | -0.197 | 0.82 | 0.254 (inactive) | 1.25 | 1.33 | 0.291 | 0.989 | 0.473 | 0.74 | 0.946 | -1.58 | 0.545 | 2.06 | 0.398 | 0.0561 | 0.079 | -0.186 | 2.06 | 2.87 |
| C=CCN1C(=O)[C@@]2(O[C@@H](CCO)[C@H]([Si](C)(C)c3ccc(OC)cc3)[C@H]2C)c2cc(N3C(=O)COc4ccccc43)ccc21 | 1.16 | -0.447 | -0.0458 | -3.26 (inactive) | 0.993 | 0.324 | -0.289 | 0.193 | -0.609 | -0.145 | 1.33 | -5.18 | 0.345 | 0.695 | -0.334 | 0.149 | -0.0626 | -0.292 | 1.16 | 0.445 |
